# DT40 TDP1 no CPT = qHTS for Inhibitors of human tyrosyl-DNA phosphodiesterase 1 (TDP1): qHTS in cells in absence of CPT. DT40 Tdp1-/- hTDP1 cells, no CPT, ATP luminescence, 48 h. Potency, µM (series often up to 46.2 µM), usual class: inhibitors. 420,000 compounds, 15% hits; note: nearly all actives have a fitted effect of over 55% in size
#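 Chicken DT40 Tdp1-/- cells complemented with human TDP1, screened without camptothecin (DMSO vehicle only), 400 cells/well. Compounds pin-transferred, cells incubated at 37 °C for at least 48 hr. Growth read as ATP-dependent luminescence (CellTiter-Glo, 30 min at RT).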
# DT40 TDP1 CPT = growth inhibition of DT40 Tdp1-/-;hTDP1 cells with camptothecin (screen for TDP1 inhibitors); chicken DT40 Tdp1-/-;hTDP1 cells + 20 nM CPT, ATP luminescence, 48 h; Potency, µM (highest dose often 46.2 µM), most hits filed as inhibitors; 420,000 compounds, 12% hits; AID 686979; note: nearly all actives have a fitted effect of over 55% in size
#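 Cell growth measured by CellTiter-Glo luminescence after a minimum 48 h, 37 C compound exposure with 20 nM CPT in Tdp1-knockout DT40 cells stably expressing hTDP1, seeded 400/well; qHTS titration format.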
# TGFb inhibitor = inhibitors of TGF-b signaling. HepG2 CAGA-GFP TGF-b/SMAD3 reporter, GFP fluorescence, 18 h; TGF-beta stimulated, 500 pg/mL final. Potency, µM (top dose mostly 46.1 µM), most hits filed as inhibitors. 410,000 compounds, 1.2% hits. AID 588855; note: nearly all actives have a fitted effect of over 65% in size
#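 Smad-responsive CAGA-GFP expression was quantified in HEPG2 cells exposed to compounds and 500 pg/mL final TGF-beta for 18 h at 37 degrees C; unstimulated wells defined full inhibition.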
# TDP1 inh = blocks human tyrosyl-DNA phosphodiesterase 1 | recombinant TDP1, AlphaScreen DNA substrate cleavage | Potency, µM (titrated, usually from 130 µM), usual class: inhibitors | 350,000 compounds, 0.28% hits | AID 485290; note: nearly all actives have a fitted effect of over 40% in size
# Target sequence (Q9NUW8 whole entry, looked up): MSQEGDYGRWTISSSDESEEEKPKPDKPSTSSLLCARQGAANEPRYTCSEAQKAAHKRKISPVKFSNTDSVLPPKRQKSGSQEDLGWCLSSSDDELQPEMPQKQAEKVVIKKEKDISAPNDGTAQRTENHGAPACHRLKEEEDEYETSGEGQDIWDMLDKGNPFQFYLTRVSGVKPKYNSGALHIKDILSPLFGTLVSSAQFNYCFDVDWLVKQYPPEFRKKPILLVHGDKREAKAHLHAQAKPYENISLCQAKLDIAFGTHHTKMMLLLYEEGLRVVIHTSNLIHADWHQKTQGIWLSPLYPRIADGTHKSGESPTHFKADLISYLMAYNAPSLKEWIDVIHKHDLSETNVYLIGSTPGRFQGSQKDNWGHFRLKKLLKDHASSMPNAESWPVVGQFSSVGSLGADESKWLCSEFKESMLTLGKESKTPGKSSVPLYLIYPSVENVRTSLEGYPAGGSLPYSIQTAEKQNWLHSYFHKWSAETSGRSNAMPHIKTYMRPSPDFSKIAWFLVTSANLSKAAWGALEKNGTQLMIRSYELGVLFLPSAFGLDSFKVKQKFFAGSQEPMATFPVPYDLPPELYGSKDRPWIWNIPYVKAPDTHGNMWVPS
#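 AlphaScreen read-out: signal falls as enzyme removes the 3' tyrosine-FITC from a 5'-biotinylated DNA oligo (15 nM, 5 min, RT). Enzyme was E. coli-made recombinant Tdp1 at 1 nM, exposed to compound for 15 min beforehand; beads 10 ug/ml, 10 min.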
# IL-1B inflam inh = blocks inflammasome-driven IL-1 beta release; AID 743279; activity change, % at 57.5 µM; THP-1 LPS/ATP IL-1B secretion, AlphaLISA, 16 h; active compounds read low; 360,000 compounds, 4.7% hits; in the data active = activity change below about -50%; inconclusive = mostly about -30% to -49%
#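 Secreted IL-1B measured by AlphaLISA bead assay after 16 h compound exposure of THP-1 cells; compounds (final up to 57.5 uM) added 1 h before LPS (250 ng/mL) and ATP (1.25 mM) stimulation; lower signal means less secretion.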
# HepG2 viability = counter-screen for TGF-b inhibitors: cytotoxicity in HepG2 cells. HepG2 CAGA-GFP viability, ATP luminescence, 18 h. AID 588856. 410,000 compounds, 0.76% hits. Potency, µM (doses to about 46.1 µM), usual class: cytotoxic
#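 HepG2 CAGA-GFP cells (1000/well, DMEM with 1% FBS) received compound, then TGF-beta at 500 pg/mL final, and were incubated 18 hours at 37 degrees C. Viability was read by CellTiter-Glo luminescence. Media-only wells were set as complete cell-killing and DMSO as no toxicity.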
# A number is an active result; 0 = inactive; ? = inconclusive; - = no result given. A selection: hits, their analogues and other compounds. The true share with any hit is near 18%. Unless noted, calls come from the whole dose curve; as a rule, active = well fitted curve in the direction sought with a large enough effect; inconclusive = small, poorly fitted or top-dose-only effect, or another doubt; inactive = no such curve, though single readings can be large; an effect the other way counts as inactive or inconclusive.
SMILES,DT40 TDP1 no CPT,DT40 TDP1 CPT,TGFb inhibitor,TDP1 inh,IL-1B inflam inh,HepG2 viability
COc1ccc(OCC(=O)N2CCN(c3cccc(Cl)c3)CC2)cc1,?,?,0,0,0,0
Nc1ccc2[nH]ncc2c1,20.6µM,18.4µM,0,0,0,0
Cc1cccc(Cn2cccc2CNS(=O)(=O)c2ccccc2F)c1,?,0,0,0,-,0
Cc1cc2c(cc1Cl)C(c1ccc3c(c1)OCO3)CC(=O)O2 (stereo not drawn),-,-,-,0,-,-
CC(C)c1ccc(/C=C2\SC(=S)N(CC(=O)NCCCN3CCOCC3)C2=O)cc1,?,?,0,-,?,0
CC(=O)Nc1ccc(S(=O)(=O)N(Cc2ccccc2)c2ccccc2)cc1,?,0,0,0,0,0
CCn1cc(/C=C(\NC(=O)c2ccccc2)C(=O)NCCCN2CCOCC2)c2ccccc21,0,0,0,0,?,0
COc1ccccc1OCC(=O)N/N=C/c1cccc2cccnc12,21µM,?,0,0,0,0
COC(=O)c1cc(C(=O)N2CCN(c3cccc(C)c3C)CC2)cc([N+](=O)[O-])c1,2.6µM,5.8µM,0,0,0,0
Nc1c(C(=O)c2ccccc2)sc(Nc2ccc(Cl)c(Cl)c2)c1C(=O)Nc1ccccc1,4.11µM,?,?,0,-,7.94µM
Cc1cc(C)c(C(=O)COC(=O)c2cccc(S(=O)(=O)NCc3ccccc3)c2)cc1C,16µM,?,0,0,0,0
COc1ccccc1N1CCN(C(=O)c2ccc(CS(=O)c3ccccc3C)o2)CC1 (stereo not drawn),13µM,12µM,?,0,-,0
O=C(Nc1ccc(Cl)cc1)c1nc[nH]c1C(=O)Nc1ccccc1F,14.6µM,?,0,-,0,0
CN1CCN(C2=C(NS(=O)(=O)c3cccs3)C(=O)c3ccccc3C2=O)CC1,21µM,16µM,?,-,0,0
CC(C)(C)c1ccc(CN2CCN(C(c3ccccc3)c3ccc(Cl)cc3)CC2)cc1 (stereo not drawn),24µM,13µM,-,-,-,-
Fc1ccc(COc2ccccc2CNCc2ccncc2)cc1,26µM,?,0,0,0,0
CCC(=O)C1=C(O)C(c2cccc(Oc3ccccc3)c2)CCC1=O (stereo not drawn),9.2µM,21µM,0,0,0,0
O=C(CCCN1C(=O)/C(=C/c2cccc(Br)c2)SC1=S)NCCCN1CCOCC1,?,26µM,0,0,-96,0
O=C(NCCN1CCN(c2ccccc2)CC1)c1cccc(Br)c1,14µM,?,0,0,0,0
NC(=O)c1ccsc1NC(=O)COC(=O)/C=C/c1ccccc1[N+](=O)[O-],16µM,?,?,0,0,0
O=C(CNC(=O)c1ccccc1F)OCc1cc(=O)n2ccsc2n1,0,0,0,0,-,0
CCn1c(/C=C2\C(=O)N(C)c3ccccc32)nc2ccccc2c1=O,?,?,0,0,0,0
Cc1ccccc1C(=O)Nc1nnc([C@@H]2C[C@H](O)[C@@H](CO)O2)s1,0,0,0,-,0,0
COc1ccc(C(CNC(=O)c2ccc(S(=O)(=O)N3CCCC3)cc2)N(C)C)cc1OC (stereo not drawn),0,?,0,0,0,0
Cc1cccc(-n2nc3c(c2NC(=O)C(C)C)CSC3)c1,0,0,0,0,0,0
COCCCNC(=O)c1cnc2sc(N3CCCCCC3)nn2c1=O,0,0,0,0,-,0
N#C/C(=C\c1cccs1)c1nc2ccccc2[nH]1,0,0,0,0,0,0
COc1ccc(N(Cc2ccccc2)C(=O)c2nc(S(C)(=O)=O)ncc2Cl)cc1,0.46µM,0.73µM,2µM,0,-,0

# Bioassay records (PubChem)
